# In the supplement of paper PMC10849652:
# About 7,900 targets were measured; listed, in parts, are those with a hit and a random draw of the rest. About 0.6% of all pairs of compound and target were hits. A number with no mark means an inactive call.
# Assays:
# Assay in all cases: log2 fold change, soluble protein after heating vs DMSO (PISA); higher = thermal stabilisation; K562 cells, 10 uM, 30 min; active = over 0.2 and 3.5 SD of the protein, either way, in both replicates (recomputed)
# bafetinib = compound: Cc1ccc(NC(=O)c2ccc(CN3CC[C@H](N(C)C)C3)c(C(F)(F)F)c2)cc1Nc1nccc(-c2cncnc2)n1 [bafetinib]
# Outline: (§1)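 K562 cells at 2×10^6 cells/mL were given 10 μM compound for 30 min. Aliquots then went through 3 min of heating across 48°C-58°C, were pooled, and were extracted in PBS with 0.5% NP-40 at 4°C, and the supernatant after 21,000xg for 90 min was quantified by TMTpro 16plex LC-MS/MS with channel sums equalised. Thermal stability relative to control samples, from duplicates, is given as log2 fold change.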
# [1] = compound: Cc1cccc(CC(=O)N2CCc3c2ccc(-c2cn(C)c4ncnc(N)c24)c3F)n1
# Outline: as §1
# nilotinib = compound: Cc1cn(-c2cc(NC(=O)c3ccc(C)c(Nc4nccc(-c5cccnc5)n4)c3)cc(C(F)(F)F)c2)cn1 [nilotinib]
# Outline: as §1
# [2] = compound: Cc1nc(Nc2n[nH]c3c2CN(C(=O)N[C@H](CN(C)C)c2ccccc2)C3(C)C)c2sccc2n1
# Outline: as §1
# dasatinib = compound: Cc1nc(Nc2ncc(C(=O)Nc3c(C)cccc3Cl)s2)cc(N2CCN(CCO)CC2)n1 [dasatinib]
# Outline: as §1
# [3] = compound: Cc1ncc(-c2ccnc(Nc3ccc(S(C)(=O)=O)cc3)n2)n1C(C)C
# Outline: as §1
# [4] = compound: Cn1cc(-c2ccc3c(c2)CCN3C(=O)Cc2cccc(C(F)(F)F)c2)c2c(N)ncnc21
# Outline: as §1
# [5] = compound: Cn1cc(-c2ccc3nnc(C(F)(F)c4ccc5ncccc5c4)n3n2)cn1
# Outline: as §1
# tipifarnib = compound: Cn1cncc1[C@@](N)(c1ccc(Cl)cc1)c1ccc2c(c1)c(-c1cccc(Cl)c1)cc(=O)n2C [tipifarnib]
# Outline: as §1
# mubritinib = compound: FC(F)(F)c1ccc(/C=C/c2nc(COc3ccc(CCCCn4ccnn4)cc3)co2)cc1 [mubritinib]
# Outline: as §1
# [6] = compound: NC(=O)Nc1cc(-c2cccc(F)c2)sc1C(=O)N[C@H]1CCCNC1
# Outline: as §1
# [7] = compound: NC(=O)c1cnc(N[C@@H]2CCCC[C@@H]2N)nc1Nc1cccc(-n2nccn2)c1
# Outline: as §1
# [8] = compound: NC1(c2ccc(-c3nc4ccn5c(=O)[nH]nc5c4cc3-c3ccccc3)cc2)CCC1
# Outline: as §1
# [9] = compound: NCC(=O)Nc1ccc(-n2nc(C(F)(F)F)cc2-c2ccc3c(ccc4ccccc43)c2)cc1
# Outline: as §1
# entinostat = compound: Nc1ccccc1NC(=O)c1ccc(CNC(=O)OCc2cccnc2)cc1 [entinostat]
# Outline: as §1
# vorinostat = compound: O=C(CCCCCCC(=O)Nc1ccccc1)NO [vorinostat]
# Outline: as §1
# citarinostat = compound: O=C(CCCCCCNC(=O)c1cnc(N(c2ccccc2)c2ccccc2Cl)nc1)NO [citarinostat]
# Outline: as §1
# silmitasertib = compound: O=C(O)c1ccc2c(c1)nc(Nc1cccc(Cl)c1)c1ccncc12 [silmitasertib]
# Outline: as §1
# [10] = compound: O=C1NC(=O)C(c2cnc3ccccn23)=C1c1cn2c3c(cc(F)cc13)CN(C(=O)N1CCCCC1)CC2
# Outline: as §1
# [11] = compound: c1cc(OCCN2CCCCC2)cc(-c2n[nH]c3ccc(-c4nnc[nH]4)cc23)c1
# Outline: as §1
# UniProt Q9Y244, sequence (Q9Y244 whole entry, looked up): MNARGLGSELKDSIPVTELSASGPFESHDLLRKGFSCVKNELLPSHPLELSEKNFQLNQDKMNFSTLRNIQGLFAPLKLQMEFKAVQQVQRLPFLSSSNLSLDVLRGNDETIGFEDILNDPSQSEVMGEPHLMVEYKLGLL
# UniProt P0CG38, sequence (P0CG38 whole entry, looked up): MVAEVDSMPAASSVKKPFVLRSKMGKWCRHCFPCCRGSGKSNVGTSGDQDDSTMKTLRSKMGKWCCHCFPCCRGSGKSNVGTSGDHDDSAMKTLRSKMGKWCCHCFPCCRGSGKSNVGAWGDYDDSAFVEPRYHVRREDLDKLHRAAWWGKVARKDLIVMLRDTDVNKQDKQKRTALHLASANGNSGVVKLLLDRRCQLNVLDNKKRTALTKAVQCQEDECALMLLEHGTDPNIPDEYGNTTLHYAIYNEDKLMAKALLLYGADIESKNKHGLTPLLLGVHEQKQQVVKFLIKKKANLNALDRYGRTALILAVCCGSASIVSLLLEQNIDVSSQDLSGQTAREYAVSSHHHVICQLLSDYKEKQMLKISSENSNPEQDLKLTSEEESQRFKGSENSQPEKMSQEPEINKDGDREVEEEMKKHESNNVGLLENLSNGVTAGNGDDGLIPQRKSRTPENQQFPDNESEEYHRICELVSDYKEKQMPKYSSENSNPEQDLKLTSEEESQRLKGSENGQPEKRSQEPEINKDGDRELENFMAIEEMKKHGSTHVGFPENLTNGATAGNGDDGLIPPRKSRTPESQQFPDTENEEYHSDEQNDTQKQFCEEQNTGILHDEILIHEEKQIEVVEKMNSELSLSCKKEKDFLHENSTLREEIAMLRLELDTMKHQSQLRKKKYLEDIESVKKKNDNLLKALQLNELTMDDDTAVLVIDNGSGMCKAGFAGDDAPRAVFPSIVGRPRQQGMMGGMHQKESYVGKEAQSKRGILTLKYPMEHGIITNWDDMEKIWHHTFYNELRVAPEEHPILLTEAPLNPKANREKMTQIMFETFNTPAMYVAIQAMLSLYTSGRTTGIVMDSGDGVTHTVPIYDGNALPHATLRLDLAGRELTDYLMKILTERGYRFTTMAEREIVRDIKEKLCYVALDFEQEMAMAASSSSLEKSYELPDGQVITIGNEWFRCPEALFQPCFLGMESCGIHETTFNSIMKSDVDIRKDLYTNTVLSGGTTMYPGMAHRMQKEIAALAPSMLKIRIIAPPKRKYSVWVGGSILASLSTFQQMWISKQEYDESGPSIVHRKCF
# UniProt P10644, sequence (P10644 whole entry, looked up): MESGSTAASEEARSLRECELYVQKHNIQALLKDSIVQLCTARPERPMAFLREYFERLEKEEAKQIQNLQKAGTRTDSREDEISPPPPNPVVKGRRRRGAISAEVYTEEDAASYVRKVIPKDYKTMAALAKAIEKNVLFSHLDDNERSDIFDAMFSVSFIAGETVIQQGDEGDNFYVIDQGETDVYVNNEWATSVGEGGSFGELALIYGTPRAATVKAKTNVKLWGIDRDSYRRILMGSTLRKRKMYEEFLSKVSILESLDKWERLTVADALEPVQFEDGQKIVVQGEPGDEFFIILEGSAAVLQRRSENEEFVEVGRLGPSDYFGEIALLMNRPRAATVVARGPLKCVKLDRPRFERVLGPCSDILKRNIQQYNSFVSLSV
# UniProt P49643, sequence (P49643 whole entry, looked up): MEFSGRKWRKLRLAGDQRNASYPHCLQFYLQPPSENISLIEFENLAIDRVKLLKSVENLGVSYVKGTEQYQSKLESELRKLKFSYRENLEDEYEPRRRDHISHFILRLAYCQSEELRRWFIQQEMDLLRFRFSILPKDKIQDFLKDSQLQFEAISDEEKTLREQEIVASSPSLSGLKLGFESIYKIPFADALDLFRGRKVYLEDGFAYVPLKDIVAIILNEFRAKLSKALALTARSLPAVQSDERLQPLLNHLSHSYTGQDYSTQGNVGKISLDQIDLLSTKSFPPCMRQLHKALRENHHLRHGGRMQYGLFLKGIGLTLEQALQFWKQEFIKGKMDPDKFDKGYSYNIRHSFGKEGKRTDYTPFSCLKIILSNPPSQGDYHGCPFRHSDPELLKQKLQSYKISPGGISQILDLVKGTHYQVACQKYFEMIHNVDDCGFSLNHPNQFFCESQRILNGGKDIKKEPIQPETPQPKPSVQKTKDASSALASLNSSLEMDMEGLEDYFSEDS
# UniProt Q7Z7A4, sequence (Q7Z7A4 whole entry, looked up): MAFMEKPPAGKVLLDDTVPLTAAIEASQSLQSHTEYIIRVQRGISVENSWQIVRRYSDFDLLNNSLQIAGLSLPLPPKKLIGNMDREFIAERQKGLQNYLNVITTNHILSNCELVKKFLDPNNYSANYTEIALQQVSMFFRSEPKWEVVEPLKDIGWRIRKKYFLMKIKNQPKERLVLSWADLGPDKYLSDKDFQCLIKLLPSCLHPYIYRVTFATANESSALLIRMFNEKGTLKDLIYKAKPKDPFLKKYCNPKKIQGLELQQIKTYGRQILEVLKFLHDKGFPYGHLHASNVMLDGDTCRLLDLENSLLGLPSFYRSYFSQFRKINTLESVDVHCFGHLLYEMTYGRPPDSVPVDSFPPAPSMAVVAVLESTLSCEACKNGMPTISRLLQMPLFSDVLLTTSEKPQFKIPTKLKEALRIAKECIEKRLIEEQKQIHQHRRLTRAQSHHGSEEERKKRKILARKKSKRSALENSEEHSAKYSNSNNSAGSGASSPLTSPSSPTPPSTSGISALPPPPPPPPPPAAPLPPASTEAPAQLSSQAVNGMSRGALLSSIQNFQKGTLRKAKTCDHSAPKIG
# UniProt O00233, sequence (O00233 whole entry, looked up): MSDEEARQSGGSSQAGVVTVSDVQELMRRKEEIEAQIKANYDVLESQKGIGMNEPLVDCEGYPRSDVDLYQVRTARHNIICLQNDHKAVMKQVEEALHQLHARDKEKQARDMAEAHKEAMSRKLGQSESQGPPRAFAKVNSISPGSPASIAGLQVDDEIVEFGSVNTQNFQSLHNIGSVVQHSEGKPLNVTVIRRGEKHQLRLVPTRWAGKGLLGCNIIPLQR
# UniProt O75340, sequence (O75340 whole entry, looked up): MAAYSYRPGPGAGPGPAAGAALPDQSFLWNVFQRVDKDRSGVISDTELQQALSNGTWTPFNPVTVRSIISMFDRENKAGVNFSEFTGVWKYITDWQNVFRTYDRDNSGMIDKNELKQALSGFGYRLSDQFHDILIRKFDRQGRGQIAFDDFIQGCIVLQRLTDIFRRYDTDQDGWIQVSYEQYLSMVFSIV
# UniProt Q9Y3C6, sequence (Q9Y3C6 whole entry, looked up): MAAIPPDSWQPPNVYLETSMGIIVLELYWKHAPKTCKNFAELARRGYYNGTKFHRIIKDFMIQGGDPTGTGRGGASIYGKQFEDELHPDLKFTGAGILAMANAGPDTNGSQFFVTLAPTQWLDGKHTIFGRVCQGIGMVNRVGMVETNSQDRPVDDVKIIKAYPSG
Target,log2 fold change (bafetinib),log2 fold change [1],log2 fold change (nilotinib),log2 fold change [2],log2 fold change (dasatinib),log2 fold change [3],log2 fold change [4],log2 fold change [5],log2 fold change (tipifarnib),log2 fold change (mubritinib),log2 fold change [6],log2 fold change [7],log2 fold change [8],log2 fold change [9],log2 fold change (entinostat),log2 fold change (vorinostat),log2 fold change (citarinostat),log2 fold change (silmitasertib),log2 fold change [10],log2 fold change [11]
PRKAR1A (UniProt P10644),0.232,-0.006,0.12,0.195,-0.046,0.152,0,0.281,0.231,-0.169,-0.052,0.191,0.301,-0.041,-0.068,-0.16,0,0.166,0.063,-0.04
POTEI (UniProt P0CG38),-0.052,-0.02,0.046,-0.049,0.087,0.043,-0.005,-0.003,-0.019,0.004,-0.058,0.061,0.139,0.124,-0.004,-0.016,-0.009,-0.03,-0.053,-0.004
PRIM2 (UniProt P49643),0.007,-0.019,-0.063,-0.06,-0.128,0.021,0.015,0.046,-0.018,0.101,-0.035,-0.141,-0.16,-0.061,0.058,0.098,0.135,0.033,-0.096,-0.018
PSMD9 (UniProt O00233),-0.038,0.199,-0.011,0.016,0.037,0.008,0.018,0.034,0.04,0.009,0.041,0.017,0.022,0.072,0.017,0.086,0.029,-0.013,-0.027,0.005
PXK (UniProt Q7Z7A4),-0.01,0.086,-0.026,0.025,0.226,0.012,0.029,-0.106,-0.001,0.098,-0.057,-0.044,-0.279 (active),-0.073,0.014,0.018,0.021,-0.002,-0.043,0.008
PDCD6 (UniProt O75340),-0.11,-0.005,-0.071,0.042,-0.021,-0.026,0.027,0.022,-0.034,0.009,-0.066,-0.08,0.117,-0.106,0.081,0.028,0.064,-0.022,-0.096,-0.024
POMP (UniProt Q9Y244),-0.097,-0.101,0.142,-0.093,0.006,-0.092,0.079,0.156,0.116,0.01,0.106,0.039,-0.029,-0.024,0.05,-0.066,0.026,0.022,-0.022,-0.01
PPIL1 (UniProt Q9Y3C6),0.024,-0.002,-0.029,0.046,-0.042,0.073,-0.063,-0.022,-0.088,0.01,-0.054,0.059,0.008,-0.074,-0.001,-0.013,0.015,0.075,0.001,-0.051
